# PubChem BioAssay
# Values without a mark were called inactive. The rule behind the calls is not given here.
# Target: Pantothenate synthetase (Mycobacterium tuberculosis (strain ATCC 25618 / H37Rv)) (UniProt P9WIL5)
# Assay: Coupled enzyme confirmation of inhibitors against recombinant Mtb PanC (AID 375);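 note: 0% = full reaction with vehicle and 100% = no enzyme background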
# Settings: coupled enzyme assay; at 10 µM, hits give high values
# Pantothenate synthetase (Mycobacterium tuberculosis (strain ATCC 25618 / H37Rv)), sequence (P9WIL5 whole entry, looked up): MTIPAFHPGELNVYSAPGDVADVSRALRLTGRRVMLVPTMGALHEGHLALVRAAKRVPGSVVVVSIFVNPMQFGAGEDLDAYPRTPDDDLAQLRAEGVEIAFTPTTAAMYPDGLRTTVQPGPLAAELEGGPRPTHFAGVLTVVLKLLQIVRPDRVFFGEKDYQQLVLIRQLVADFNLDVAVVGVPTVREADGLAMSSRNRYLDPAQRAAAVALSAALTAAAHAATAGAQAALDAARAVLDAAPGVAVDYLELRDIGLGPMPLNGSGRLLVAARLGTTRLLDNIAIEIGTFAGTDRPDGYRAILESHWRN
row,Compound,inhibition [%]
1,CC1(C)CNC(=O)CC(C)(C)N1O,0
2,O=C(NC1CCCCC1)N(Cc1ccccc1)Cc1ccco1,1
3,CCOC(=O)CSC1=C(C#N)C(c2ccc3c(c2)OCO3)CC(=O)N1 (stereo not given),0
4,O=C(Cn1nnc(-c2cc(Cl)ccc2-n2cnnn2)n1)N1CCCc2ccccc21,0
5,CC(C)(C)OC(=O)N1CCC(C(=O)N[C@H](Cc2ccccc2)C(=O)O)CC1,0
6,O=C(Nc1ccc(S(=O)(=O)NC2CCCC2)cc1)c1cnccn1,0
7,CCc1nc(C)c(C#N)c2cc(OC)c(OC)cc12,0
8,CCOc1ccc(C2CC(c3ccccc3C)n3nc(N)nc3N2)cc1 (stereo not given),0
9,O=C(O)CCC(=O)c1c[nH]c2ccccc12,3
10,Cc1cc(C)n2nc(S(=O)(=O)N(C)Cc3ccccc3)nc2n1,0
11,CC(NC(=O)c1ccc(F)cc1)C(c1cccs1)N1CCN(C)CC1 (stereo not given),3
12,Cc1cccc(C)c1-n1nnnc1SCSc1nnnn1-c1c(C)cccc1C,1
13,O=C(CCSc1nc(-c2ccco2)cc(C(F)(F)F)n1)NCCc1ccccc1,1
14,Cc1noc(C)c1CSc1ccccc1C(=O)N1CCN(c2ccccc2)CC1,0
15,CCOc1ccc(-c2cn(S(=O)(=O)c3cccc4nsnc34)nc2N)cc1,0
16,CCCCN(CCCC)C(=O)CN(C)S(=O)(=O)c1ccc2c(c1)n(C)c(=O)c(=O)n2C,5
17,CNC(=O)Nc1cccc(C(F)(F)F)c1,0
18,CN(CCCC(=O)Nc1ccncc1)S(=O)(=O)c1ccc(Cl)cc1,3
19,CS(=O)(=O)Nc1ccccc1C(=O)O,0
20,CSc1nnc(-c2nnc(SC)n2-c2ccccc2)n1-c1ccccc1,0

row,Compound,inhibition [%]
1,O=C(c1ccco1)N1CCN(C(=O)c2cc3c(s2)-c2ccccc2OC3)CC1,11
2,CCC(C)(NC(=O)c1ccc(=O)[nH]c1)C(=O)NC1CCCC1 (stereo not given),0
3,COc1cccc(Oc2cnc(N)nc2-c2ccc(OC)cc2O)c1,2
4,CCN1CCCC1CN=Cc1c(O)n(-c2ccccc2)c(=O)c2ccccc12 (stereo not given),0
5,Cc1nc(N2CCc3ccccc32)[nH]c(=O)c1CCC(C)C,0
6,O=C(CN1C(=O)c2ccccc2C1=O)Nc1ccccc1C(=O)N1CCCC1,1
7,CCCCn1c(CN2CCN(CCO)CC2)nc2ccccc21,0
8,COc1ccc(C(=O)CSc2nnc(-c3ccc(C)cc3)o2)cc1,1
9,CC(=O)Nc1ccc(S(=O)(=O)N2CCN(c3cc(C)nc4ccccc34)CC2)cc1,5
10,CCN(CC)CCNC(=O)c1ccc(CS(=O)(=O)c2ccc(Br)cc2)o1,0
11,Cc1nc2ccccc2c(=O)n1CC(=O)N1CCOCC1,2
12,Cc1ccccc1-c1nc(CN2CCC(C(=O)NCCCN3CCCC3)CC2)c(C)o1,0
13,CCCn1c(=N)n(CC(=O)c2cccs2)c2ccccc21,3
14,CCN(CC)CCCN1C(=O)C(=O)/C(=C(/O)c2ccc3c(c2)OCO3)C1c1ccccn1 (stereo not given),1
15,CCCCSc1nc2c(cnn2-c2ccc(Cl)cc2)c(=O)[nH]1,0
16,CCOc1ccc(C(=O)OCc2nnc(-c3cccs3)o2)cc1OC,0
17,O=C(COC(=O)c1ccccc1Oc1ccccc1)NC1CCS(=O)(=O)C1 (stereo not given),0
18,Cc1cccnc1NC(=O)CCCN1C(=O)c2ccccc2C1=O,0
19,O=C1CC(Sc2nnc(-c3ccccc3)o2)C(=O)N1c1ccccc1 (stereo not given),0
20,Cc1ccc2[nH]c(=O)c(CN(CCCN3CCOCC3)C(=O)Nc3cccc(Cl)c3)cc2c1,0
